Common to all, as to assay: NCI-60 one-dose screen, 48 h (100 = growth as untreated, 0 = no growth, -100 = all killed)
Common to all, as to settings: 10 µM unless noted

For experiment [1], the system named is DU-145 prostate.
Experiment [2] deals with K-562 leukemia.
The subject of experiment [3] is MALME-3M melanoma.
For experiment [4], the system named is MDA-MB-231 breast.
Experiment [5] has as its system RXF 393 renal.
Experiment [6] concerns SF-268 CNS.
In experiment [7] the test system is SF-295 CNS.
The test system of experiment [8] is SF-539 CNS.
For experiment [9], the system named is UACC-257 melanoma.
The test system of experiment [10] is M14 melanoma.
In experiment [11] the test system is HCT-15 colon.
Experiment [12] deals with HT29 colon.
For experiment [13], the system named is SNB-75 CNS.
The subject of experiment [14] is SNB-19 CNS.
The test system of experiment [15] is U251 CNS.
For experiment [16], the system named is PC-3 prostate.
For experiment [17], the system named is SK-MEL-5 melanoma.
Experiment [18] has as its system UACC-62 melanoma.
In experiment [19] the test system is LOX IMVI melanoma.
The subject of experiment [20] is SK-MEL-28 melanoma.

This is part of a sample that, as a whole, favours compounds with a hit. Of some 83,000 tested, about 20% had one in any assay.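 A percent growth of 40 corresponds to 60% growth inhibition; 0 means no net growth; -100 means all cells died. Active threshold: below 10.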 Values without a mark were called inactive. Calls of active or inactive are those of the source.

Regarding `O=C(c1ccccc1)c1c(/C=C/c2ccc(Cl)cc2)nc2ccccc2c1/C=C/c1cccs1`, the growth is 107% in experiment [1]; 83.6% in experiment [2]; 99.3% in experiment [3]; 94.4% in experiment [4]; 104% in experiment [5]; 93.5% in experiment [6]. For the same compound, the growth was 102% in experiment [7]; 97.3% in experiment [8]; 87.7% in [9]; 96.8% in experiment [10]; 96.6% in [11]; 100% in experiment [12]. Moreover, the growth in experiment [13] is 84.1%; in experiment [14], 89.7%; in experiment [15], 93.5%; in experiment [16] it was 91.8%; in [17], 100%; in experiment [18], 87.4%. Besides, the growth in experiment [19] is 94.2%; in experiment [20], 102%.

For the compound `COc1cc(/C=N/Nc2ncc(-c3cc4cc5c(cc4o3)OCO5)s2)cc(OC)c1OC`, the growth in experiment [1] was 48%; in [2] it was 30.1%; in experiment [3], 93.8%; in [4] it was 46.5%; in experiment [5], 66.3%; in [6] it was 74.9%. Further, the growth in experiment [7] is 67.1%; in experiment [8], 81.7%; in experiment [9], 42.2%; in experiment [10] it was 26.3%; in experiment [11] it was 35.7%; in [12], 56.2%. For the same compound, the growth is 72.4% in experiment [13]; 76.1% in experiment [14]; 68.1% in experiment [15]; 21.5% in [16]; 4.87% (active) in [17]; 33.7% in experiment [18]. Moreover, the values for the growth in experiment [19] and in experiment [20] were 36.1% and 60.7%, respectively.

Regarding `COc1ccc(CNC(=O)C(O)C(Cc2ccccc2)NC(=O)c2[nH]c3ccccc3c(=O)c2C)cc1OC` (stereo not given), the growth in experiment [1] is 113%; in experiment [2] it was 102%; in experiment [3], 111%; in experiment [4] it was 103%; in [5], 111%; in experiment [6], 102%. The growth in [7] was 99.7%; in experiment [8], 107%; in experiment [9], 105%; in experiment [10] it was 106%; in [11], 101%; in experiment [12] it was 100%. For the same compound, the growth in [13] is 107%; in experiment [14], 100%; in [15] it was 101%; in experiment [16], 102%; in experiment [17], 103%; in [18] it was 103%. Further, the results for the growth in experiment [19] and in [20] were 104% and 109%, respectively.

With `N=C1CCC(=N)c2c1c(O)c1ccccc1c2O`, the growth in experiment [1] was 106%; in [2] it was 65.1%; in experiment [3] it was 135%; in experiment [4], 89.6%; in experiment [5], 79.6%; in [6] it was 85.4%. The growth was 102% in [7]; 171% in experiment [8]; 101% in [9]; 118% in experiment [10]; 108% in [11]; 101% in experiment [12]. The growth in [13] was 87.2%; in [14], 103%; in [15] it was 100%; in experiment [16], 80.3%; in experiment [17], 126%; in [18], 102%. The growth is 81.9% in experiment [19] and 106% in experiment [20].

For `COc1ccc(NC(=O)c2nc(-c3cc(OC)c(OC)c(OC)c3)n(-c3cccc4ccccc34)n2)cc1OC`, the growth in [1] is 70.4%; in [2], 35.4%; in experiment [3], 52.8%; in experiment [4] it was 27%; in [5], 66.1%; in experiment [6] it was 58.6%. Also, the growth in [7] is 52.6%; in experiment [8] it was 35%; in experiment [9], 57.5%; in [10], 48%; in [11], 14.5%; in [12], 30%. Also, the growth in [13] was 24.4%; in experiment [14], 52.3%; in experiment [15], 52.4%; in experiment [16] it was 39.8%; in experiment [17] it was 32.4%; in experiment [18], 31%. Moreover, the figures for the growth in experiment [19] and in experiment [20] were 25.2% and 55.4%, respectively.

In the case of `CC1CC2Oc3ccc(Cl)cc3C(=O)N2O1` (stereo not given), the growth was 102% in [1]; 107% in experiment [2]; 118% in [3]; 102% in experiment [4]; 119% in experiment [5]; 103% in [6]. Also, the growth in [7] is 104%; in experiment [8], 102%; in experiment [9], 118%; in experiment [10] it was 107%; in experiment [11], 99.2%; in experiment [12], 105%. In addition, the growth in [13] was 101%; in experiment [14], 112%; in [15], 108%; in experiment [16], 97.1%; in experiment [17] it was 102%; in experiment [18], 108%. Moreover, the growth is 98.2% in [19] and 118% in experiment [20].

`CC1=C([Se]CC(OC(=O)CC[Se]c2ccccc2)C(=O)NCCCCCC(=O)OCc2ccccc2)C(=O)c2ccccc2C1=O` (stereo not given): the growth in experiment [1] was 22.1%; in [2], 39.5%; in experiment [3] it was -31.3% (active); in [4], 32.3%; in [5], 35%; in experiment [6], 4.54% (active). Besides, the growth in experiment [7] is -7.86% (active); in experiment [8], 15.3%; in experiment [9], 35.9%; in experiment [10], -36.8% (active); in [11], 50.1%; in experiment [12], 41.2%. Moreover, the growth in experiment [13] was 56.2%; in [14], 31%; in experiment [15], 12.7%; in [16], 30.7%; in experiment [17], -24.9% (active); in experiment [18], 41.6%. Besides, the growth in experiment [19] was 10.3%; in [20], 21.7%.

Turning to `CCOC(=O)C/C(C)=N\NC(=O)c1ccncc1`, the growth was 107% in experiment [1]; 93.2% in experiment [2]; 83.8% in experiment [3]; 102% in [4]; 72.3% in [5]; 101% in experiment [6]. For the same compound, the growth is 92.9% in [7]; 97.7% in experiment [8]; 107% in experiment [9]; 106% in experiment [10]; 108% in [11]; 100% in [12]. Moreover, the growth in [13] was 107%; in experiment [14], 87.7%; in [15], 107%; in experiment [16] it was 96.5%; in experiment [17] it was 104%; in experiment [18], 88.1%. Besides, the growth is 105% in [19] and 116% in experiment [20].

(Values after PubChem BioAssay (NCI).)
